# Experimental data reported in PubChem BioAssay AID1851 (National Center for Advancing Translational Sciences (NCATS), 2009).
# Out of some 16,000 compounds screened, about 2,600 (16%) were called active. Not shown: some 20% with an inconclusive outcome. Calls follow the shape of the dose curve; as a rule, active = well fitted curve in the direction sought with a large enough effect; inconclusive = small, poorly fitted or top-dose-only effect, or effect the other way; inactive = no such curve, though single readings can be large or run the other way. A selection follows.
# Molecular target: Cytochrome P450 2D6 (Homo sapiens) (UniProt P10635)
# Sequence (P10635 whole entry, looked up): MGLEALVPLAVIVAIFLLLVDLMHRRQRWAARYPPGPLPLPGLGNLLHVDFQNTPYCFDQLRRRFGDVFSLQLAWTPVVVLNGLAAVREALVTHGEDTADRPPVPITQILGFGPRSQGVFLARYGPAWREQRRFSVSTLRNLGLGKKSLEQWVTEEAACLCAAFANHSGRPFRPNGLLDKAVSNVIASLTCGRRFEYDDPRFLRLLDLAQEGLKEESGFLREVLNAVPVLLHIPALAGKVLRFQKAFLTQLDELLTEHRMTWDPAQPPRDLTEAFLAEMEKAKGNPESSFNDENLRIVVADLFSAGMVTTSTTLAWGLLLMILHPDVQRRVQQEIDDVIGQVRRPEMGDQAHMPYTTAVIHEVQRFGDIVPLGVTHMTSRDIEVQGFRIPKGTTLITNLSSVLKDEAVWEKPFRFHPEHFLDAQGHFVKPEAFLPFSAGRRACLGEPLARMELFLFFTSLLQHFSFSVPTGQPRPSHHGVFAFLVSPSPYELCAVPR
# Experiment: Cytochrome panel assay with activity outcomes
# Conditions: recombinant CYP, pro-luciferin dealkylation, luminescence, p450-cyp2d6; series mostly up to 57.1 µM
# % is scaled to controls: 0 for no effect and ±100 for the full control effect.
SMILES,"activity, negative = inhibition",AC50
CC(=O)N1CCC2(CCN(Cc3ccncc3)CC2)CC1,,inactive
CNc1ncncc1-c1ccc(C(=O)N(C)C)cc1,,inactive
Cc1cccc(OCCCCCn2ccnc2)c1,,0.1 µM (active)
CN(C)CCCN1CCC2(CCC(C(C)(C)C)CC2)CC1,9.19% [at 11.4 µM] (inactive),
CC(=O)C[C@H](c1ccc([N+](=O)[O-])cc1)c1c(O)c2ccccc2oc1=O,,inactive
O=C(O)[C@@H](O)[C@@H](O)[C@@H](O[C@H]1O[C@@H](CO)[C@@H](O)[C@@H](O)[C@@H]1O)[C@@H](O)CO,,inactive
C[C@@H]1CCCC(CC(=O)O)(CC(=O)O)C1,0.077% [at 11.4 µM] (inactive),
O=C(O)c1cc(-c2ccc(-c3ccc(-c4cc(C(=O)O)c5cc(Cl)ccc5n4)cc3)cc2)nc2ccc(Cl)cc12,16.7% [at 11.4 µM] (inactive),
C=CCNCCOCCOc1ccc(C)cc1[N+](=O)[O-],,3.16 µM (active)
Cc1ccc(OCCCC(=O)N2CCOCC2)cc1,,inactive
COCCCNC(=O)C1CC(=O)N(Cc2ccc(OC)cc2)C1 (stereo not drawn),,inactive
Cc1ccccc1-c1cncnc1N1CCN(C)CC1,,12.6 µM (active)
CCOC(=O)C1CN(S(=O)(=O)c2cccc(C(F)(F)F)c2)c2cc(CC(=O)OC)ccc2O1 (stereo not drawn),,inactive
Fc1ccc2c(c1)C(c1ccncc1)=NNC(c1ccc(Cl)cc1)=N2,,0.398 µM (active)
COc1cccc(NC(=O)Cc2c(C(=O)O)[nH]c3ccccc23)c1,,inactive
COCCNC(=O)c1onc(CSc2ccc(Cl)cc2)c1C(=O)O,,inactive
CC[C@H]1CC[C@H]2[C@@H]3CC=C4C[C@H](OC(C)=O)[C@@H](N)C[C@@]4(C)[C@H]3CC[C@@]12C,-4.19% [at 11.4 µM] (inactive),
Cc1ccc(S(=O)(=O)Nc2nc3ccccc3nc2N2CCc3ccccc3C2)cc1,,inactive
COc1ccc(C(=O)NC2CCN(C(=S)Nc3cccc(C)c3)CC2)cc1,,inactive
CCN(CC)S(=O)(=O)c1cc(C(=O)Nc2ccccc2C(=O)O)ccc1OC,,inactive
O=C(O)CCNc1ncnc2nc[nH]c12,9.14% [at 11.4 µM] (inactive),

SMILES,"activity, negative = inhibition",AC50
Clc1ccccc1-c1cc(NCc2cccnc2)ncn1,,inactive
COc1cccc(NC(=S)NNC(=O)C(C)n2nc(C)c([N+](=O)[O-])c2C)c1 (stereo not drawn),,inactive
O=C(O)CC[C@@H](C(=O)O)N1C(=O)c2ccccc2C1=O,,inactive
CC(C)[C@H]1C(=O)C(C(N)=O)=C(O)[C@]2(O)C(=O)C3=C(O)c4c(O)ccc(N(C)C)c4C[C@H]3C[C@@H]12,,inactive
COc1cccc(NC(=O)COC(=O)c2c3c(nc4ccccc24)CCC(C)C3)c1 (stereo not drawn),,7.94 µM (active)
CCCC[C@@H]1C[C@H]1C(NC(=O)c1cccs1)c1ccc(C(F)(F)F)cc1 (stereo partly drawn),,inactive
C=CC[C@@H]1C=C[C@@H](O/N=C\c2ccc(C(=O)N3[C@H](c4ccc(C)cc4)[C@@H](C)CC[C@H]3C(=O)OC)cc2)[C@@H](CO)O1,5.48% [at 11.4 µM] (inactive),
CS(=O)(=O)Nc1cccc(-c2ccc3ncnc(NCc4cccs4)c3c2)c1,,20 µM (active)
COc1ccc(CNc2nc(-c3ccccc3CN(C)C)nc3ccccc23)c(OC)c1,,10 µM (active)
COc1ccc(-c2nnc(-c3ccc(OCC(C)C)cc3)o2)cc1,,inactive
CCCc1nnc(SCC(=O)N2CCCCC2)n1CCCOC,,inactive
CCOC(=O)CC(Nc1nc(N2CCOCC2)nc(N2CCOCC2)n1)c1ccccc1Cl (stereo not drawn),,inactive
COc1ccc(-c2nc(-c3ccccc3)c(-c3cc([N+](=O)[O-])ccc3C)[nH]2)cc1O,,28.2 µM (active)
CCN(CC(=O)O)CC(=O)O,9.63% [at 11.4 µM] (inactive),
Fc1cc2nc(-c3ccncc3)[nH]c2cc1F,,12.6 µM (active)
Cc1ccc(-n2c(SCC(=O)NCc3ccco3)nc3sc4c(c3c2=O)CC(C)(C)SC4)cc1,,2.82 µM (active)
COc1ccc(NC(=O)CC#N)cc1OC,,inactive
O=[N+]([O-])c1c(NCCO)cc(Sc2nc3ccccc3s2)c2nonc12,,14.1 µM (active)
CC(C)(C)CC(=O)NC(=S)Nc1ccccc1C(F)(F)F,,inactive
COC(=O)C1=C(C)C(c2ccc(OC)cc2)NC(=S)N1 (stereo not drawn),,inactive
O=C(Nc1ccc(S(=O)(=O)N2CCOCC2)cc1)c1ccc(CN2CCc3ccccc3C2)cc1,,0.178 µM (active)

SMILES,"activity, negative = inhibition",AC50
O=C(Nc1ccccc1)N1CC2(CCN(C(=O)c3cnccn3)CC2)C1,,inactive
CC(C)c1ccc(CNc2cc(N3CCCC3)ccc2[N+](=O)[O-])cc1,,inactive
CC(C)NC(=O)/C(=N\O)c1ccccc1,,inactive
CS(=O)(=O)N1CCCC(C(=O)N2CCc3ccccc3C2)C1 (stereo not drawn),,inactive
COc1cc(OC)c2c(c1Cl)O[C@@]1(C2=O)[C@H](C)CC(=O)C[C@@H]1OC,,inactive
CC(NC(=O)CSc1nc(=O)cc(N)n1CCc1ccccc1)c1ccccc1 (stereo not drawn),,inactive
Cc1ccc(C(=O)NCCNC(=O)CN2CCOCC2)cc1,,inactive
CC(=O)[C@H]1CC[C@@H]2[C@H]3CC=C4C[C@@H](O)CC[C@]4(C)[C@H]3CC[C@]12C,,inactive
CC(=O)NCc1c(Cl)cccc1-n1cccc1,,inactive
Cc1nnc(NC(=O)CSc2ncnc3c2cnn3-c2ccccc2C)s1,,inactive
CC(C)CN1CC[C@@]2(CCCN(S(=O)(=O)c3ccccc3)C2)C1,,0.501 µM (active)
CC(C)=CCC/C(C)=C/CO/N=C1/C[C@@H](O)[C@@H](O)[C@@H]2[C@H]3C(=O)N(c4ccc(F)cc4F)C(=O)[C@@H]3CC[C@@H]12,8.95% [at 11.4 µM] (inactive),
COc1ccc(-c2nn(-c3ccccc3)cc2/C=N/NC(=O)c2ccc(Br)o2)cc1,,inactive
Cc1cc(NC(=O)CSc2nnc(-c3ccccc3)n2Cc2ccco2)no1,,inactive
COc1ccc(OC)c2[nH]c(=O)c(CCNS(=O)(=O)c3ccccc3)cc12,,inactive
COc1cc([C@@H](O)CO)ccc1OS(=O)(=O)O,,inactive
Clc1ccc(N2CCCCCC2)nn1,,inactive
C=CCc1cc(C=O)cc(OC)c1OCc1ccc(Cl)cc1,,inactive
CN(C)c1cc(=O)n2c(n1)SCCC2,,inactive
CN(C)c1ncc2nc(-c3cccs3)c(=O)n(-c3ccccc3)c2n1,,inactive
CC(O)CN(CCC(N)=O)CCC(N)=O (stereo not drawn),,inactive
